This assay concerns the target Genome polyprotein (Dengue virus type 2 (strain 16681-PDK53)) (UniProt P29991). Description: Dengue-2 NS5 methyltransferase inhibitors, primary screen, biochemical, confirmation dose response (AID 588689). The conditions noted are these: Dengue-2 NS5 methyltransferase capping enzyme assay, at 25 µM, stronger effect = higher value.
The mark [1] stands for this setting: measured here: pilot screen replicate inhibition.

Molecules are shown by their SMILES. Out of some 340,000 compounds screened, about 1,000 (0.29%) were called active. No stated cut-off is given here; in the data, inconclusive means inhibition above about 29% without an active follow-up result; inactive means below that. The list is a sample of the results. Measured potencies and affinities stand elsewhere.

Chain of Genome polyprotein (Dengue virus type 2 (strain 16681-PDK53)) (P29991 whole entry, looked up): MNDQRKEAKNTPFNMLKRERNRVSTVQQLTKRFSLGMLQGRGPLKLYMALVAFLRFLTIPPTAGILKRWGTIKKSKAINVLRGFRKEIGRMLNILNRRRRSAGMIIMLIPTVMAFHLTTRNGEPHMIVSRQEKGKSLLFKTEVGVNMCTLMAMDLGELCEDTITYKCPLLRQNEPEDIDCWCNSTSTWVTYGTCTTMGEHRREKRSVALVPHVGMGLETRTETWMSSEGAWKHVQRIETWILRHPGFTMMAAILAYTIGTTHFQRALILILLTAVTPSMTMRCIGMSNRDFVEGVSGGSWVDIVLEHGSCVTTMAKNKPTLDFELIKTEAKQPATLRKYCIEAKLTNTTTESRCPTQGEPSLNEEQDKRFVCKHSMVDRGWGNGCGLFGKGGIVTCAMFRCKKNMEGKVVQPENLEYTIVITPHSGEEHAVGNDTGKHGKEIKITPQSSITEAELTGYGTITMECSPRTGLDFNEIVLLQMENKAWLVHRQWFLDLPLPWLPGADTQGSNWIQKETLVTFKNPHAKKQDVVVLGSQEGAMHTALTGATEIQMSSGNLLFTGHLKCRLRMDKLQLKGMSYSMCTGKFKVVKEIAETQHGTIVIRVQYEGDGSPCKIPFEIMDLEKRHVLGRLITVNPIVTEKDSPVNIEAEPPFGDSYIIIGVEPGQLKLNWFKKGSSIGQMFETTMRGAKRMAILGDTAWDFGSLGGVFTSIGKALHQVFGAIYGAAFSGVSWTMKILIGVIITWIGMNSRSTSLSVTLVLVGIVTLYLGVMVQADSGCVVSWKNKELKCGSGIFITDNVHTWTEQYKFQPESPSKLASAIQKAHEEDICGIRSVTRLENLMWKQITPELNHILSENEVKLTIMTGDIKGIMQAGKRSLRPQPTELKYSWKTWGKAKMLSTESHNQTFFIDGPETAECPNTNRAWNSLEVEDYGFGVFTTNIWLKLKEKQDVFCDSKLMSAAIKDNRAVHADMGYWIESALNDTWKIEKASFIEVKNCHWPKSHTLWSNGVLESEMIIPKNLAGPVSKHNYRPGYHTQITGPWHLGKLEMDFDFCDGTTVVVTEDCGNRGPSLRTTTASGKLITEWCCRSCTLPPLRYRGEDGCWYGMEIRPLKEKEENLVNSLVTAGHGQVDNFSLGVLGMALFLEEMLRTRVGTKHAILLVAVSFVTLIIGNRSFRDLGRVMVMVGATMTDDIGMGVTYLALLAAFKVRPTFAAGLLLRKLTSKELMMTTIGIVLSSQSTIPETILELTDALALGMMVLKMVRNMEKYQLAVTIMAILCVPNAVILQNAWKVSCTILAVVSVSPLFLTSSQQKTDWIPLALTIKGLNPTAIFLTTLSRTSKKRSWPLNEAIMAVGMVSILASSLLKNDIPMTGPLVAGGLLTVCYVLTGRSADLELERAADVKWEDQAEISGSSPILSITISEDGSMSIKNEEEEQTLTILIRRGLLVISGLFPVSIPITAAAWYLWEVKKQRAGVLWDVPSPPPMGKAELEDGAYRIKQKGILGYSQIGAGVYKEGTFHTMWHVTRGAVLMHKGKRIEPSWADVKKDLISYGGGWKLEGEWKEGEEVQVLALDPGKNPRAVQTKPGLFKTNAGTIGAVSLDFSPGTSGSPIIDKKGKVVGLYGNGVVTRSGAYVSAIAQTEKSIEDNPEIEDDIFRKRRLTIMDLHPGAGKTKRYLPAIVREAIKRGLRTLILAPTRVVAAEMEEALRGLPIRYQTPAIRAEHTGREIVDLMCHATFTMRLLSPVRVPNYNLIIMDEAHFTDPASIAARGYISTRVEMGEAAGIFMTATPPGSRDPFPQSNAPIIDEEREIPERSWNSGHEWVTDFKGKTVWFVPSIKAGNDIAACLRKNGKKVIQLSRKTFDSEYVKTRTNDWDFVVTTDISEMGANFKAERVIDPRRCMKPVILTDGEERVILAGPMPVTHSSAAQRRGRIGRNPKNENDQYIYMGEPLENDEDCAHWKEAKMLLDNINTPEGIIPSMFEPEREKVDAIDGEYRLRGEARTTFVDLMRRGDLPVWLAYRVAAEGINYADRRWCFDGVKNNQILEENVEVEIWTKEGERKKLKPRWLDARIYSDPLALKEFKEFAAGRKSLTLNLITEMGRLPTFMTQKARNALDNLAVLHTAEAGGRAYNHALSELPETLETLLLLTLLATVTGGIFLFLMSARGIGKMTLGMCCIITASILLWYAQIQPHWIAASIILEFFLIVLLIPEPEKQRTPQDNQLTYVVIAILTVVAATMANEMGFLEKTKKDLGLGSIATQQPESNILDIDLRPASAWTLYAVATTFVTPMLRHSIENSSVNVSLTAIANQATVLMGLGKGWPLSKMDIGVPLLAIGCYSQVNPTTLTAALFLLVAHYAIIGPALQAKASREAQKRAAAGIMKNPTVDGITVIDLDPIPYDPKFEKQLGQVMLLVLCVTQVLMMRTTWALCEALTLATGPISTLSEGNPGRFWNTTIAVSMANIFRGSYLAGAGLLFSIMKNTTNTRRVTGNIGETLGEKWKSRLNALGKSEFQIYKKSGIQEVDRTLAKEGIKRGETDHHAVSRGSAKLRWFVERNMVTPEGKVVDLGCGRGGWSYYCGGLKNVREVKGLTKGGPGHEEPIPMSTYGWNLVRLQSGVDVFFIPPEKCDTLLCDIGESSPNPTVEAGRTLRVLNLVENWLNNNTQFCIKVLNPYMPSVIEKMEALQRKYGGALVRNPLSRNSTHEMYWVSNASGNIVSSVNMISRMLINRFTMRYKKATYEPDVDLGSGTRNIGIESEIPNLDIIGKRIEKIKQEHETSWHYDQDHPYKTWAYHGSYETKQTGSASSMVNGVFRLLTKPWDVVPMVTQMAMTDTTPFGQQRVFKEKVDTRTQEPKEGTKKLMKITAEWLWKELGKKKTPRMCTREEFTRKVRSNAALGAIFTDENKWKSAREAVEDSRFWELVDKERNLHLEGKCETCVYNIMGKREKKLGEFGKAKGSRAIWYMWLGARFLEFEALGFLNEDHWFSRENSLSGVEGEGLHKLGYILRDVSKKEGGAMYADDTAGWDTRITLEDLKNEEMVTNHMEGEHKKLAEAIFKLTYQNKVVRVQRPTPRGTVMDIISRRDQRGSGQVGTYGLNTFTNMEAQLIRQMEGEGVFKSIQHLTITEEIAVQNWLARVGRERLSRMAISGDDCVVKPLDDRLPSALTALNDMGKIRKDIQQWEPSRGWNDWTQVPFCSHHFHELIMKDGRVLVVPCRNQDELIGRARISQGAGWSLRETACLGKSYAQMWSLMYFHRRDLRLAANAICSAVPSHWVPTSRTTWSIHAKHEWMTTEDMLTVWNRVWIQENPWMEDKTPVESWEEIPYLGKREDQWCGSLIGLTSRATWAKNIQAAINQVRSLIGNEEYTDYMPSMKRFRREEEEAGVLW

The inhibition is the relative decrease from the control value, in per cent. On to `COCCn1c(C)nnc1SCC(=O)NNC(=O)c1ccc(Br)cc1`, for which the inhibition was -3.23% (inactive).

With `O=C(ONC(=O)C1C2C=CC(C2)C1C(=O)NOC(=O)c1ccccc1)c1ccccc1` (centres undefined), the inhibition is -1.55% (inactive).

As to `O=C(CC1SCCNC1=O)Nc1ccccc1Cl` (centres undefined), the inhibition is 0% (inactive).

Regarding `COc1ccccc1C(=O)NCC(=O)N/N=C/c1cn[nH]c1-c1ccccc1`, the inhibition was -1.82% (inactive).

Turning to `Cc1c(OC(C)C(=O)NCC(O)c2ccccc2)ccc2c3c(c(=O)oc12)CCCC3` (centres undefined), the inhibition was 2.62% (inactive).

Consider `CN1CCc2c(sc(NC(=O)c3ccc([N+](=O)[O-])o3)c2C(N)=O)C1`, for which the inhibition is 6.69% (inactive).

For the molecule `CC(C)N1CCc2c(sc(NC(=O)c3ccc([N+](=O)[O-])o3)c2C(N)=O)C1`, the inhibition is -6.69% (inactive).

Take `COc1ccc(C(CNC(=O)c2ccc(-c3ccccc3Cl)o2)N2CCCC2)cc1` (centres undefined): the inhibition is 1.14% (inactive).

Consider `NS(=O)(=O)c1ccc(CCNC(=O)Nc2ccc(Cl)c(Cl)c2)cc1`, for which the inhibition is -1.37% (inactive).

With `CCc1c(C(=O)N2CCOCC2)csc1C`, the inhibition is -2.41% (inactive).

Turning to `O=C(c1ccccc1)c1cn[nH]c1-c1ccccc1O`, the inhibition was -2.78% (inactive).

In the case of `Cc1nc(COC(=O)c2ccc(CO)cc2)cs1`, the inhibition is -2.35% (inactive).

As to `COc1ccc(C(=O)OCc2csc(C)n2)c(O)c1`, the inhibition is -2.19% (inactive).

Take `COc1ccc(OC)c(C(=O)CCCCC(=O)c2cc(OC)ccc2OC)c1`: the inhibition is 2.88% (inactive).

As to `CCCCc1c(C(=O)O)cc(OC)cc1C(=O)O`, the inhibition is 5.73% (inactive).

For the molecule `COc1ccc(OC)c(C(=O)CCCC(=O)c2cc(OC)ccc2OC)c1`, the inhibition was 5.23% (inactive).

For `CCCCCc1cc(OC)cc2c1C(=O)OC(C)(C)O2`, the inhibition was 1.32% (inactive). Further, under setting [1], the inhibition was -1.23%.

Consider `Cc1nc2c([nH]1)C1(CCN(Cc3ccccc3)CC1)C(C#N)=C(N)O2`, for which the inhibition is 12.1% (inactive).

As to `O=C(c1ccncc1)N(Cc1cc2ccccc2[nH]c1=O)C1CCCCC1`, the inhibition is -1.6% (inactive).

Consider `Cc1ccc(NS(=O)(=O)c2ccccc2)c(NS(=O)(=O)c2ccccc2)c1`, for which the inhibition was 13.2% (inactive).

For `COc1ccc(S(=O)(=O)NC2CC3CCC2C3)cc1` (centres undefined), the inhibition was -4.66% (inactive).

Take `COc1cccc(-c2coc3c(C)c4oc(=O)c(CC(=O)O)c(C)c4cc23)c1`: the inhibition was 1.96% (inactive).

For the molecule `Cc1c(CCC(=O)O)c(=O)oc2cc3occ(-c4ccc(Br)cc4)c3cc12`, the inhibition is 17.7% (inactive).

Consider `Cc1c(CC(=O)O)c(=O)oc2c(C)c3occ(-c4ccc(Br)cc4)c3cc12`, for which the inhibition was 26.1% (inactive).

On to `COc1ccccc1COc1ccc2c(C)c(CCC(=O)O)c(=O)oc2c1C`, for which the inhibition is 7.18% (inactive).

In the case of `COc1ccc(-c2coc3c(C)c4oc(=O)c(CCC(=O)O)c(C)c4cc23)cc1`, the inhibition was 11.8% (inactive).

In the case of `Cc1c(CCC(=O)O)c(=O)oc2cc3occ(-c4ccc(Cl)cc4)c3cc12`, the inhibition was 18.3% (inactive).

`Cc1c(CC(=O)O)c(=O)oc2c(C)c(OCc3ccc(F)cc3Cl)ccc12`: the inhibition is 1.96% (inactive).

Regarding `COc1cccc(-c2coc3cc4oc(=O)c(CCC(=O)O)c(C)c4cc23)c1`, the inhibition was 9.7% (inactive).

Regarding `CCC[C@@H](CN1CCC[C@H]1CN1C(N)=NC[C@@H]1Cc1ccccc1)N1C[C@@H]([C@H](C)CC)N(CCc2ccc(Cl)c(Cl)c2)C1=N`, the inhibition was -10.2% (inactive).

For the molecule `COc1ccc(-n2c(=O)cc(N3CC(C)OC(C)C3)[nH]c2=O)cc1` (centres undefined), the inhibition was -3.21% (inactive).

`N#Cc1ccc(OCc2nnc3n2CCCCC3)cc1`: the inhibition is -1.53% (inactive).

As to `CCOCCn1c(CN2CCN(C(c3ccccc3)c3ccccc3)CC2)nc2c1c(=O)n(C)c(=O)n2C`, the inhibition is -5.88% (inactive).

Regarding `COc1ccc(NC(=O)Nc2ccc3c(c2)CCC3)cc1`, the inhibition was 1.61% (inactive).

Turning to `Cc1nnc(Sc2cc(NCCCO)c([N+](=O)[O-])c3nonc23)s1`, the inhibition is 18.5% (inactive).

With `Cc1ccc(Sc2cc(NCCCO)c([N+](=O)[O-])c3nonc23)cc1`, the inhibition was 16.2% (inactive).

With `CCCC(=O)OCCNc1cc(Sc2nc3ccccc3[nH]2)c2nonc2c1[N+](=O)[O-]`, the inhibition is 20.4% (inactive).

Take `CN(CCO)c1cc(Sc2nc3ccccc3s2)c2nonc2c1[N+](=O)[O-]`: the inhibition is 48.2% (inactive).

For the molecule `Cc1nnc(Sc2cc(NCCO)c([N+](=O)[O-])c3nonc23)s1`, the inhibition is 1.46% (inactive).

Turning to `CCC(=O)OCCNc1cc(Sc2nc3ccccc3[nH]2)c2nonc2c1[N+](=O)[O-]`, the inhibition is 29.8% (inactive).

Consider `C[C@@H]1CC=C[C@@H]2[C@H]1C(=O)N(Cc1ccccc1)[C@H]2c1cccc(C#Cc2ccccc2)c1`, for which the inhibition was -4.3% (inactive). The inhibition under setting [1] was -5.45%.

`CC(C)=CCC(C)(C)C1OCCN1C(=O)c1ccccc1` (centres undefined): the inhibition was -7.18% (inactive).

As for `Cc1cc(Br)ccc1NC(=O)CN(C)C(=O)C1CCN(C(=O)c2ccc(Cl)cc2)CC1`, the inhibition is -3.75% (inactive).

As to `O=C1OC(c2ccccc2)c2ccc3ccccc3c21` (centres undefined), the inhibition was -10.9% (inactive).

`CCOc1ccc2c(C)c(Cl)c(=O)oc2c1`: the inhibition was -0.69% (inactive).

With `OCCN1CCN(c2cc(-c3ccccc3)c3ccccc3n2)CC1`, the inhibition is -4.36% (inactive).

Regarding `Cc1ccc(NC(=O)COC(=O)c2c(C)nn(-c3ccccc3)c2C)cc1`, the inhibition is 7.29% (inactive).

As for `C=CCOc1ccc(/C=C2\SC(=S)N(N3CCOCC3)C2=O)cc1`, the inhibition was -7.66% (inactive).

Regarding `CC(=O)NN1C(=O)/C(=C\c2ccccc2)SC1=S`, the inhibition was -3.17% (inactive).

As for `Cc1ccc(/C=C2\SC(=S)N(CCC(=O)NNS(=O)(=O)c3ccc(C)cc3)C2=O)cc1`, the inhibition was -5.09% (inactive).

Take `COc1cccc(-n2nnnc2SCC(=O)NCc2ccco2)c1`: the inhibition is -6.77% (inactive).

Take `O=C(NCCc1c[nH]c2ccccc12)c1ccco1`: the inhibition was -0.82% (inactive).

Regarding `O=C(CNC(=O)C(c1ccccc1)c1ccccc1)N/N=C\c1ccc(C(=O)O)cc1`, the inhibition was 0% (inactive).

For the molecule `Cc1ccc(S(=O)(=O)N2CCN(S(=O)(=O)N3CCOCC3)CC2)cc1C`, the inhibition is 2.05% (inactive).

Turning to `O=C(CCc1ccc(S(=O)(=O)N2CCOCC2)cc1)N/N=C/c1ccc(F)cc1F`, the inhibition is -6.07% (inactive).

`CCn1c(C)nc2cc(C(=O)N/N=C/c3cccc(OC)c3O)ccc21`: the inhibition was -3.68% (inactive).

Take `Cc1cc(/C=N/NC(=O)c2ccccc2F)c(C)n1-c1ccccc1`: the inhibition is -8.18% (inactive).

Consider `O=C(CCc1ccc(S(=O)(=O)N2CCOCC2)cc1)N/N=C/c1cccc(O)c1`, for which the inhibition was -1.28% (inactive).

For the molecule `COc1ccc(/C=N/NC(=O)CCN2CCN(c3ccccc3)CC2)c(OC)c1OC`, the inhibition is -0.66% (inactive).

As for `COc1ccc(/C=N/NC(=O)c2cc(C)n(-c3ccccc3)c2C)cc1OC`, the inhibition was -10.9% (inactive).

Take `O=C(CCN1CCN(c2ccccc2)CC1)N/N=C/c1ccccc1O`: the inhibition was -10.4% (inactive).

With `CCn1c(C)nc2cc(C(=O)N/N=C/c3cccc(O)c3O)ccc21`, the inhibition is -0.82% (inactive).
